Rows were chosen to be rich in hits. Some 1.2% of all compounds tested hit in one or more screens of this group.
NCOA1 inh = SRC1 coactivator transcriptional activity inhibitors, primary screen, cell-based, luminescence | Nuclear receptor coactivator 1 (Homo sapiens), Q15788 | HEK293 GAL4-SRC1 luciferase reporter | inhibition, % at 3.6 µM | 360,000 compounds, 0.12% hits | AID 588354, 2011;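 active means inhibition above the campaign mean plus 3 SD, with each screening campaign given its own cutoff, cut at about 60% in these data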;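 further: 0% = DMSO treated cells and 100% = gossypol at 36 µM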
SRC2 inh = inhibition of GAL4-SRC2 driven luciferase reporter, primary screen, SRC2 inhibitor project, cell-based, luminescence; Nuclear receptor coactivator 2 (Homo sapiens), Q15596; HEK293 GAL4-SRC2 luciferase reporter; inhibition, % at 9 µM; 370,000 compounds, 0.17% hits;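 active means inhibition above the mean inhibition of all tested compounds plus 3 SD, set per campaign, cut at about 52% in these data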;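 further: 0% = DMSO treated cells and 100% = cells given Gossypol at 36 µM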
NCOA3 inh = SRC3 coactivator transcriptional activity inhibitors, primary screen, cell-based, luminescence. 360,000 compounds, 0.17% hits. HEK293 GAL4-SRC3 luciferase reporter. inhibition, % at 3.6 µM. AID 588352, 2011;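 active means inhibition above a per-campaign cutoff, the mean of all compounds plus 3 SD, cut at about 60% in these data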;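 further: 0% = DMSO-treated cells and 100% = gossypol-treated cells at 36 µM; higher means less SRC3-driven luciferase light from the GAL4 reporter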
Efflux pump mplx = inhibitors of Candida efflux pumps in yeast, primary screen, S. cerevisiae, Nile Red, multiplex; 330,000 compounds, 0.44% hits; inhibition, % at 10 µM; AID 485275, 2010; S. cerevisiae Candida pump triplex;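 active means plate passing quality check with inhibition over a set limit, or well fluorescence over plate mean plus 4 SD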;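 further: Nile Red retained in pooled yeast measured as flow cytometry median fluorescence; 0% = buffer negative control and 100% = Enniatin B positive control; higher means more Nile Red kept so more efflux inhibition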
COUP-TFII inh = NR2F2 transcriptional activity inhibitors, primary screen, cell-based, luciferase reporter, HEK293T, luminescence; 370,000 compounds, 0.7% hits; HEK293T NGFI-A luciferase reporter; COUP transcription factor 2 (Homo sapiens), P24468; inhibition, % at 8.6 µM; AID 686940, 2013;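 active means inhibition above a per-plate cutoff, mean inhibition of test wells between control levels plus 3 SD, cut at about 38% in these data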;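 further: cells cotransfected with COUP-TFII expression vector driving the NGFI-A reporter; 0% = median of COUP-TF2 test wells and 100% = reporter-only cells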
Target sequence (P24468 whole entry, looked up): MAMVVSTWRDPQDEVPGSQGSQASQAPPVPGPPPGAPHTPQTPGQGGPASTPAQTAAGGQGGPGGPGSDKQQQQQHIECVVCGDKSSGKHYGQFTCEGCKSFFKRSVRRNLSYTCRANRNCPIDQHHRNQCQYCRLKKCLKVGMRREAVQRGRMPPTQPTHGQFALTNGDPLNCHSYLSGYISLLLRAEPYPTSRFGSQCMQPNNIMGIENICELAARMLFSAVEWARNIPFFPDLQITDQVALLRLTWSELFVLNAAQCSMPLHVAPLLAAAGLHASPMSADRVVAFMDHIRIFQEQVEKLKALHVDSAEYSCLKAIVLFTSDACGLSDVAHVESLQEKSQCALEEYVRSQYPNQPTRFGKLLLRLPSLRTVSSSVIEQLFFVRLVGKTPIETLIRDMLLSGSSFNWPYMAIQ
NR5A2 inv ag = LRH-1 (NR5A2) inverse agonists, primary screen, cell-based, luminescence, HEK293T, StAR-luciferase reporter; LRH-1 transfected, 24 h; inhibition, % at 3.6 µM; 360,000 compounds, 0.13% hits; AID 602396, 2012;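 active means inhibition above the mean inhibition of all tested compounds plus 3 SD, cut at about 73% in these data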;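 further: 0% = DMSO wells and 100% = reporter-only cells lacking LRH-1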
Numbers without * were called inactive.

For Cc1ccccc1CN1CCN(S(=O)(=O)c2ccc(Cl)s2)CC1 the results were NCOA1 inh 9, SRC2 inh 13, NCOA3 inh 16, Efflux pump mplx 0, COUP-TFII inh 13 and NR5A2 inv ag 5.
For COc1cccc(C(=O)N2CCCC(c3nc(-c4cccs4)no3)C2)c1 (centres undefined) the results were NCOA1 inh -13, SRC2 inh -37, NCOA3 inh 0, Efflux pump mplx -6, COUP-TFII inh -7 and NR5A2 inv ag 10.
Screening CCn1c(CNC(=O)C2CCCCC2)cc2ccccc21 returned NCOA1 inh 2, SRC2 inh -3, NCOA3 inh -13, Efflux pump mplx 0, COUP-TFII inh 22 and NR5A2 inv ag 21.
Screening COc1ccccc1NC(=O)c1ccc(S(=O)(=O)N2CCCC2)cc1 returned NCOA1 inh 13, SRC2 inh -16, NCOA3 inh -10, Efflux pump mplx 0, COUP-TFII inh 4 and NR5A2 inv ag -29.
O=C(Cn1cnc2ccccc2c1=O)c1ccc(Br)cc1 was read as NCOA1 inh -46, SRC2 inh -9, NCOA3 inh -34, Efflux pump mplx 0, COUP-TFII inh -39 and NR5A2 inv ag -104.
For Clc1ccc(Cn2ncc3c(NCc4ccccc4)ncnc32)c(Cl)c1 the results were SRC2 inh -19, Efflux pump mplx 5.5* and COUP-TFII inh 6.
`O=c1c2ccccc2c(C=Nc2ccc(Cl)cn2)c(O)n1-c1cc(Cl)ccc1N1CCOCC1` gave NCOA1 inh -16, SRC2 inh 14, NCOA3 inh 13, Efflux pump mplx 0.4*, COUP-TFII inh 11 and NR5A2 inv ag 1.
`Cc1nc(C2CCC3C4CCC5=CC(=O)CC[C@]5(C)C4CC[C@]23C)cs1` (some centres undefined) gave SRC2 inh 2, Efflux pump mplx 2.0* and COUP-TFII inh 18.
For N#CC1=C(S)N(c2ccccc2)C(c2ccc(-c3cc(Cl)ccc3Cl)o2)NC1=O (centres undefined) the results were NCOA1 inh 7, SRC2 inh 6, NCOA3 inh 3, Efflux pump mplx 0.5*, COUP-TFII inh 9 and NR5A2 inv ag -21.
`CCc1ccc(-c2nc(CSCC(=O)NC3CC3)c(C)o2)cc1` gave NCOA1 inh 19, SRC2 inh 56*, NCOA3 inh 20, Efflux pump mplx 0, COUP-TFII inh 22 and NR5A2 inv ag 18.
S=C1Cc2ccccc2N1 was read as NCOA1 inh -1, SRC2 inh 67*, NCOA3 inh 17, COUP-TFII inh 60* and NR5A2 inv ag 64.
COc1ccc(Br)cc1/C=C/C(=O)c1ccc(NC(C)=O)cc1 was read as NCOA1 inh 33, SRC2 inh 61*, NCOA3 inh 71*, Efflux pump mplx 0, COUP-TFII inh -13 and NR5A2 inv ag 48.
CCOC(=O)C1(Cc2ccc(OC)cc2)CCN(C(=O)c2sc(C)nc2C)CC1 was read as NCOA1 inh 5, SRC2 inh 31, NCOA3 inh 6, Efflux pump mplx 0, COUP-TFII inh -4 and NR5A2 inv ag -2.
Screening CC(=O)c1ccc(N2CCN(CC(=O)Nc3cc(C)on3)CC2)cc1 returned NCOA1 inh 0, SRC2 inh -7, NCOA3 inh 19, Efflux pump mplx 0, COUP-TFII inh -15 and NR5A2 inv ag 7.
Screening N#CC1=C(S)N(c2ccccc2)C(c2ccc(-c3ccc(Cl)c(Cl)c3)o2)NC1=O (centres undefined) returned NCOA1 inh -12, SRC2 inh -13, NCOA3 inh 8, Efflux pump mplx 0, COUP-TFII inh -8 and NR5A2 inv ag 11.
`COc1ccccc1C(=O)Nc1nc(-c2ccc(S(=O)(=O)N3CCOCC3)cc2)cs1` gave NCOA1 inh 85*, SRC2 inh 74*, NCOA3 inh 89*, Efflux pump mplx 0, COUP-TFII inh 72* and NR5A2 inv ag 82*.
Screening Cc1ccc(C(C(=O)NCc2ccccc2)N(C(=O)c2ccccn2)c2ccccc2)o1 (centres undefined) returned NCOA1 inh -45, SRC2 inh -24, NCOA3 inh 2, Efflux pump mplx 0, COUP-TFII inh 12 and NR5A2 inv ag 0.
`CC1CCC(C(C)C)C(OC(=O)Cn2c(-c3ccc(F)cc3)[n+](C)c3ccccc32)C1` (centres undefined) gave NCOA1 inh 40, SRC2 inh 36, NCOA3 inh 67*, Efflux pump mplx 1, COUP-TFII inh 25 and NR5A2 inv ag 67.
COc1ccc(NC(=O)c2ccc(-n3nc(C)c[n+]3[O-])cc2)cc1 was read as NCOA1 inh -22, SRC2 inh 4, NCOA3 inh -7, Efflux pump mplx 0, COUP-TFII inh 4 and NR5A2 inv ag -14.
COc1ccc(Cc2nnc(N/N=C/c3ccc(O)cc3)[nH]c2=O)cc1OC was read as NCOA1 inh 22, SRC2 inh 53*, NCOA3 inh 69*, Efflux pump mplx 0, COUP-TFII inh 17 and NR5A2 inv ag 6.
CCN(CC)c1ccc(/C=N/NC(=O)c2c(Cl)cnn2C)c(O)c1 was read as NCOA1 inh 22, SRC2 inh 13, NCOA3 inh 76*, Efflux pump mplx 0, COUP-TFII inh -33 and NR5A2 inv ag 42.
CC(=O)Nc1ccc(S(=O)(=O)NCc2nc(-c3cccc(C)c3)no2)cc1 was read as NCOA1 inh -1, SRC2 inh -4, NCOA3 inh 5, Efflux pump mplx 0, COUP-TFII inh 6 and NR5A2 inv ag -1.
For O=C(CNc1ccccc1F)Nc1cc(S(=O)(=O)N2CCCCC2)ccc1Cl the results were NCOA1 inh -6, SRC2 inh 12, NCOA3 inh 10, Efflux pump mplx 0, COUP-TFII inh -39 and NR5A2 inv ag -15.
For O=C(COc1ccc(S(=O)(=O)NC2CCCCC2)cc1)N1CCN(c2cccc(Cl)c2)CC1 the results were NCOA1 inh 8, SRC2 inh 25, NCOA3 inh 26, Efflux pump mplx 0, COUP-TFII inh 57* and NR5A2 inv ag 16.
For CCCCOCCCNC(=O)C[C@@H]1C[C@@]2(C(=O)OC)CCCCC=C2N(Cc2ccc(Cl)cc2Cl)C1=O the results were SRC2 inh 4, COUP-TFII inh 34 and NR5A2 inv ag 13.
`COc1ccc(C(C(=O)NC2CCCCC2)N(C(=O)CCl)c2cccc(Cl)c2)cc1` (centres undefined) gave NCOA1 inh 17, SRC2 inh 16, NCOA3 inh 69*, Efflux pump mplx 0, COUP-TFII inh -8 and NR5A2 inv ag 16.
`O=C(O)CCCCCCCCCCC1CCC(O)C1O` (centres undefined) gave NCOA1 inh 6, SRC2 inh 40, NCOA3 inh 20, COUP-TFII inh 41* and NR5A2 inv ag 5.

Source: PubChem BioAssay (several laboratories)
